From PubChem BioAssay AID1159580 (chemical genetic matrix, 2015)
“And” between values parts separate entries of the source, which are not always exact repeats. Equal entries are not always repeated. The whole screen tested about 5,500 compounds, of which about 2,000 (36%) were called active. Inconclusive results (about 18%) are left out. Cut-off read from the data, not from the text of the source: active = normalized growth mostly below about 0.91 (no sharp cut-off); inconclusive = no clear call, values can overlap the other calls; inactive = mostly above about 0.92. Some of the results follow.

Assay: chemical genetic growth profiling, strain panel (AID 1159580);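 note: tested at 20 µM; growth read once vehicle control cultures reached saturation at 30 °C; 1 = growth at the plate median or of vehicle wells; lower values mean less growth of the strain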
Settings: S. cerevisiae deletion strains, growth OD
[1] = locus YNL128W, strain TEP1, active compounds read low

Measured: normalized growth

CCC(C)C(NC)C(=O)O (stereo not drawn)
inactive: locus YAL013W, strain DEP1, active compounds read low 1.02 | locus YAL021C, strain ccr4, active compounds read low 1.03 | locus YAL026C, strain drs2, active compounds read low 1.02 | locus YAL030W, strain snc1, active compounds read low 1.01 | locus YBL061C, strain skt5, active compounds read low 1.03 | locus YBR009C, strain hhf1, active compounds read low 1.02 | locus YBR021W, strain FUR4, active compounds read low 1.01 | locus YBR023C, strain chs3, active compounds read low 1.02 | locus YBR171W, strain sec66, active compounds read low 1.05 | locus YBR229C, strain ROT2, active compounds read low 0.947 | locus YBR231C, strain swc5, active compounds read low 1.01 | locus YBR279W, strain paf1, active compounds read low 1.01 | locus YCL011C, strain gbp2, active compounds read low 1.02 | locus YCL016C, strain dcc1, active compounds read low 1.03 | locus YCL029C, strain bik1, active compounds read low 0.982 | locus YCL061C, strain MRC1, active compounds read low 1.03 | locus YCL069W, strain vba3, active compounds read low 1.02 | locus YCR088W, strain abp1, active compounds read low 1 | locus YDL005C, strain med2, active compounds read low 1.02 | locus YDL035C, strain GPR1, active compounds read low 0.981 | locus YDL040C, strain nat1, active compounds read low 1.01 | locus YDL074C, strain BRE1, active compounds read low 1.01 | locus YDL101C, strain DUN1, active compounds read low 0.983 | locus YDL134C, strain PPH21, active compounds read low 0.984 | locus YDL185W, strain tfp1, active compounds read low 0.986 | locus YDL192W, strain arf1, active compounds read low 1 | locus YDR001C, strain nth1, active compounds read low 1.02 | locus YDR069C, strain doa4, active compounds read low 1.02 | locus YDR101C, strain arx1, active compounds read low 1 | locus YDR137W, strain rgp1, active compounds read low 1.06 | locus YDR159W, strain sac3, active compounds read low 1.02 | locus YDR162C, strain NBP2, active compounds read low 0.966 | locus YDR195W, strain ref2 0.985 | locus YDR297W, strain sur2, active compounds read low 1.01 | locus YDR318W, strain mcm21, active compounds read low 0.985 | locus YDR334W, strain swr1, active compounds read low 1.02 | locus YDR335W, strain msn5, active compounds read low 1.01 | locus YDR388W, active compounds read low 0.994 | locus YDR392W, strain spt3, active compounds read low 0.986 | locus YDR502C, strain sam2, active compounds read low 0.997 | locus YEL003W, strain gim4, active compounds read low 1.01 | locus YEL037C, strain rad23, active compounds read low 1.02 | locus YEL061C, strain CIN8 (second series), active compounds read low 1.02 | locus YEL061C, strain CIN8, active compounds read low 0.983 | locus YER015W, strain faa2, active compounds read low 1.02 | locus YER016W, strain bim1, active compounds read low 1.01 | locus YER110C, active compounds read low 0.979 | locus YER111C, strain swi4, active compounds read low 1.03 | locus YER155C, strain BEM2 (second series), active compounds read low 1.01 | locus YER155C, strain BEM2, active compounds read low 1 | locus YER167W, strain BCK2, active compounds read low 0.975 | locus YFR010W, strain ubp6, active compounds read low 1.03 | locus YGL078C, strain dbp3, active compounds read low 0.999 | locus YGL086W, strain mad1, active compounds read low 1.01 | locus YGL167C, strain pmr1, active compounds read low 1.02 | locus YGL173C, strain kem1, active compounds read low 1.03 | locus YGL227W, strain vid30, active compounds read low 1.02 | locus YGL240W, strain doc1, active compounds read low 1.01 | locus YGL248W, strain PDE1, active compounds read low 0.982 | locus YGL253W, strain hxk2, active compounds read low 1.02 | locus YGR135W, strain pre9, active compounds read low 0.99 | locus YGR252W, strain gcn5, active compounds read low 0.986 | locus YHR013C, strain ard1, active compounds read low 1.03 | locus YHR027C, strain rpn1, active compounds read low 1.03 | locus YHR030C, strain SLT2, active compounds read low 0.985 and 1.06 | locus YHR079C, strain IRE1 (second series), active compounds read low 0.991 | locus YHR079C, strain IRE1, active compounds read low 1.09 | locus YHR094C, strain hxt1, active compounds read low 0.977 | locus YHR129C, strain ARP1, active compounds read low 0.99 | locus YHR142W, strain chs7, active compounds read low 1.02 | locus YHR200W, strain rpn10, active compounds read low 0.986 | locus YIL066C, strain RNR3, active compounds read low 0.944 | locus YIL073C, strain SPO22, active compounds read low 0.972 | locus YIL125W, strain kgd1, active compounds read low 0.982 | locus YIR030C, strain dcg1, active compounds read low 0.99 | locus YJL092W, strain hpr5, active compounds read low 1.03 | locus YJL095W, strain BCK1 (second series), active compounds read low 1.01 | locus YJL095W, strain BCK1, active compounds read low 1.05 | locus YJL115W, strain asf1, active compounds read low 1.03 | locus YJL129C, strain trk1, active compounds read low 1.05 | locus YJL134W, strain LCB3, active compounds read low 0.967 | locus YJL154C, strain vps35, active compounds read low 1.01 | locus YJL164C, strain tpk1, active compounds read low 1.03 | locus YJL166W, strain qcr8, active compounds read low 1.02 | locus YJL168C, strain set2, active compounds read low 0.993 | locus YJL187C, strain SWE1 (second series), active compounds read low 1 | locus YJL187C, strain SWE1, active compounds read low 1.01 | locus YJR043C, strain POL32, active compounds read low 0.969 | locus YJR066W, strain TOR1, active compounds read low 1 | locus YKL009W, strain mrt4, active compounds read low 1.01 | locus YKL068W, active compounds read low 0.973 | locus YKL085W, strain MDH1 (second series), active compounds read low 0.979 | locus YKL085W, strain MDH1, active compounds read low 0.979 | locus YKL160W, strain elf1, active compounds read low 1.02 | locus YKL190W, strain CNB1, active compounds read low 1 | locus YKR001C, strain vps1, active compounds read low 1 | locus YKR026C, strain gcn3, active compounds read low 1.02 | locus YKR091W, strain srl3, active compounds read low 1 | locus YLL001W, strain dnm1, active compounds read low 1.03 | locus YLL026W, active compounds read low 1.01 | locus YLL041C, strain sdh2, active compounds read low 1.02 | locus YLR027C, strain aat2, active compounds read low 1.02 | locus YLR039C, strain RIC1, active compounds read low 0.995 | locus YLR058C, strain SHM2, active compounds read low 0.935 | locus YLR102C, strain apc9, active compounds read low 0.985 | locus YLR113W, strain HOG1, active compounds read low 1.09 | locus YLR221C, strain rsa3, active compounds read low 1.03 | locus YLR258W, strain gsy2, active compounds read low 1.01 | locus YLR262C, strain YPT6 (second series), active compounds read low 1.05 | locus YLR262C, strain YPT6, active compounds read low 0.989 | locus YLR268W, strain sec22, active compounds read low 1.03 | locus YLR320W, strain mms22, active compounds read low 1.03 | locus YLR330W, strain CHS5, active compounds read low 0.987 | locus YLR342W, strain FKS1 (second series), active compounds read low 0.977 | locus YLR342W, strain FKS1, active compounds read low 1.01 | locus YLR357W, strain rsc2, active compounds read low 1.02 | locus YLR370C, strain arc18, active compounds read low 1.03 | locus YLR371W, strain rom2, active compounds read low 0.982 | locus YLR384C, strain iki3, active compounds read low 1.01 | locus YLR418C, strain cdc73, active compounds read low 0.971 | locus YML016C, strain PPZ1, active compounds read low 0.992 | locus YML032C, strain rad52, active compounds read low 0.963 | locus YML120C, strain ndi1, active compounds read low 1.01 | locus YML124C, strain tub3, active compounds read low 0.997 | locus YMR058W, strain fet3, active compounds read low 1.03 | locus YMR078C, strain ctf18, active compounds read low 0.985 | locus YMR125W, strain sto1, active compounds read low 1.01 | locus YMR129W, active compounds read low 1.02 | locus YMR205C, strain PFK2, active compounds read low 1.03 | locus YMR223W, strain ubp8, active compounds read low 0.991 | locus YMR231W, strain pep5, active compounds read low 1.01 | locus YMR307W, strain GAS1, active compounds read low 1.02 | locus YNL067W, strain RPL9B, active compounds read low 1.03 | locus YNL071W, strain lat1, active compounds read low 1.02 | [1] 0.986 | locus YNL183C, strain NPR1, active compounds read low 0.998 | locus YNL209W, strain ssb2, active compounds read low 1.01 | locus YNL233W, strain BNI4, active compounds read low 1.04 | locus YNL248C, strain rpa49, active compounds read low 1.02 | locus YNL250W, strain rad50, active compounds read low 0.962 | locus YNL271C, strain bni1, active compounds read low 0.992 | locus YNL298W, strain CLA4, active compounds read low 0.988 | locus YNL307C, strain MCK1, active compounds read low 0.988 | locus YNL322C, strain KRE1 (second series), active compounds read low 1.02 | locus YNR049C, strain mso1, active compounds read low 1.02 | locus YNR052C, strain pop2, active compounds read low 1.01 | locus YOL012C, strain htz1 0.872 | locus YOL147C, strain pex11, active compounds read low 0.976 | locus YOR001W, strain rrp6, active compounds read low 1.02 | locus YOR061W, strain CKA2, active compounds read low 0.961 | locus YOR069W, strain VPS5, active compounds read low 0.984 | locus YOR070C, strain gyp1, active compounds read low 1.03 | locus YOR080W, strain dia2, active compounds read low 1.02 | locus YOR083W, strain WHI5, active compounds read low 1.02 | locus YOR106W, strain vam3, active compounds read low 1.02 | locus YOR136W, strain idh2, active compounds read low 0.994 | locus YOR144C, strain elg1, active compounds read low 0.993 | locus YOR184W, strain ser1, active compounds read low 0.989 | locus YOR231W, strain MKK1, active compounds read low 1.08 | locus YOR265W, strain rbl2, active compounds read low 1.01 | locus YOR270C, strain vph1, active compounds read low 1.05 | locus YOR290C, strain snf2, active compounds read low 1.02 | locus YOR316C, strain cot1, active compounds read low 0.993 | locus YPL051W, strain arl3, active compounds read low 1.04 | locus YPL078C, strain atp4, active compounds read low 1.02 | locus YPL106C, strain sse1, active compounds read low 1.01 | locus YPL240C, strain hsp82, active compounds read low 1 | locus YPL241C, strain CIN2, active compounds read low 0.98 | locus YPL256C, strain CLN2, active compounds read low 1.09 | locus YPR119W, strain clb2, active compounds read low 0.991 | locus YPR141C, strain kar3, active compounds read low 0.978 | locus YPR163C, strain tif3, active compounds read low 0.985 | locus YPR167C, strain met16, active compounds read low 0.989 | strain wtn01, active compounds read low 1.01

NC(=O)c1cc[n+](CC2=C(C(=O)O)N3C(=O)[C@@H](NC(=O)[C@@H](c4ccccc4)S(=O)(=O)[O-])[C@H]3SC2)cc1
inactive: locus YAL040C, strain CLN3, active compounds read low 0.993 | locus YCL061C, strain MRC1 (second series), active compounds read low 0.999 | locus YER002W, strain NOP16, active compounds read low 0.995 | [1] 1 | locus YNL175C, strain NOP13, active compounds read low 1 | locus YNL197C, strain WHI3, active compounds read low 0.983 | locus YNL224C, strain SQS1, active compounds read low 1 | locus YOR083W, strain WHI5 (second series), active compounds read low 1.07 | locus YPL055C, strain LGE1, active compounds read low 0.988
